VACV E9 pol inh: blocks vaccinia virus processive DNA synthesis; hit rate 0.94% among 46,000; normalized absorbance, % (no concentration beside the values); in vitro processive DNA synthesis, absorbance read-out; active compounds read low; in the data active means normalized absorbance mostly below about 85%, no sharp cut-off; inactive means mostly above about 86%
Large screens that a line does not name were inactive. The full list was thinned out, with hits kept by preference.

O=C(O)c1ccc(/C=N/N2C(=O)c3cccc4cccc(c34)C2=O)cc1	none
Cc1cc(NCCN2CCCCC2)c2ccc3ccccc3c2n1	VACV E9 pol inh 22
Cc1ccc(Sc2cnc3ccccc3n2)cc1	none
c1ccc(-c2nnc(-c3ccccc3)o2)cc1	none
Cc1ccc(Nc2ccc3noc4c3c2C(=O)c2ccccc2-4)cc1	none
CC1CC2C3CCC4=CC(=O)C=CC4(C)[C@@]3(F)C(O)CC2(C)[C@@]1(O)C(=O)CO (stereo not given in full)	none
COC(=O)CNC(=O)c1cc2c(=O)[nH]c3ccccc3c2s1	none
Cc1nc2ccccc2c2oc(C(=O)NCCN3CCN(C)CC3)cc12	VACV E9 pol inh 61.8
O=C(NC1CCN(Cc2ccccc2)CC1)c1ccsc1	none
COC1CC2C(=O)OC(C(=O)O)C2C(OC)C1OC (stereo not given)	none
CC(=O)Nc1ccc(-n2c(C)ccc2C)c(C(=O)O)c1	VACV E9 pol inh 49
CCOC(=O)C1CCN(C(=O)CSC2CCCCC2)CC1	none
NC(CSCc1ccccc1Cl)C(=O)O (stereo not given)	none
CCC(Sc1nc2ccccc2c2nc(C)nn12)C(=O)Nc1cc(OC)ccc1OC (stereo not given)	none
O=C(CCCc1ccccc1)Nc1scc2c(=O)oc3ccccc3c12	none
Cc1ccc(/C(O)=C/C(=O)C(=O)Nc2ccc(S(=O)(=O)N3CCOCC3)cc2)cc1C	none
CCOc1cc(/C=C2/SC(=S)NC2=O)cc(Br)c1O	VACV E9 pol inh 69
CCOC(=O)[C@H]1NC(=O)C[C@H]1c1ccccc1	none
O=C(O)c1ccc(-c2ccc(/C=C3\Sc4ccccc4C3=O)o2)cc1	none
c1ccc(CCn2c3ccccc3c3nc4ccccc4nc32)cc1	none
CC1CC(C)CN(S(=O)(=O)c2ccc3[nH]cc(C(=O)NCCC4=CCCCC4)c(=O)c3c2)C1 (stereo not given)	none
Nc1cccc(NC(=O)CCC(=O)O)c1	VACV E9 pol inh 72.1
CCN(CC)CCCn1c(-c2ccccc2)cn2c3ccccc3nc12	none
N#Cc1c[nH]n2c(NC3CCCC3)c(-c3cccs3)nc12	none
CCOC(=O)c1c2ccc(O)cc2n2ccccc12	VACV E9 pol inh 75
O=C(C1CC2CCC1C2)N1CCN(c2ccc3c(c2)OCO3)CC1 (stereo not given)	none
CCOc1ccc2nc(NC(=O)C(C)C)sc2c1	none
O=C(NCC1CCCO1)c1cc2sc3ccccc3c2s1 (stereo not given)	VACV E9 pol inh 66
CC(C)COc1ccc(C(O)c2ccccc2)cc1 (stereo not given)	none
NS(=O)(=O)c1ccc2c3c(cccc13)C(=O)N2	none
Cc1ccc(/C=C2\CC/C(=C\c3ccc(C)o3)C2=O)o1	none
CCCC(=O)NCc1nc2ccccc2n1Cc1cc(C)ccc1C	none
N#CC(C#N)=C(Nc1ccc(Br)cc1)SCc1ccc(F)cc1	none
Cn1c(-c2ccc3nc(-c4ccc(N)cc4)[nH]c3c2)nc2cc(N)ccc21	none
CNCC(O)Cn1c2ccccc2c2ccccc21 (stereo not given)	VACV E9 pol inh 78
O=C(Nc1ccccc1C(=O)O)OCC1c2ccccc2-c2ccccc21	VACV E9 pol inh 41.1
COc1ccc2c(=O)c(-c3ccc4c(c3)OCCO4)coc2c1	none
Cc1ccc(S(=O)(=O)NCC(O)Cn2c3ccccc3c3ccccc32)cc1 (stereo not given)	none
O=C1NC(=S)S/C1=C\C=C\c1ccccc1	VACV E9 pol inh 86
CC(C)(C)NC(=O)N1CCN(c2cc(C(F)(F)F)ccn2)CC1	VACV E9 pol inh 78
CN(C(=O)c1nc2ncccn2n1)c1ccc(OC(F)(F)F)cc1	none
N#Cc1c(NC(NC(=O)c2ccccc2)C(=O)c2cccs2)sc2c1CCCC2 (stereo not given)	none
CCCCN(C)C(=O)c1cc2c(Cl)nc3ccccc3c2s1	none
COc1ccc(-c2ccc(OC)cc2C(=O)NN)cc1	none
Clc1ccc2oc(-c3ccccc3)cc(=NCc3cccnc3)c2c1	VACV E9 pol inh 66.0
C[C@@]1(C(=O)O)CC[C@]2(C)CC[C@]3(C)C4=CC=C5C=C(O)C(=O)C=C5[C@]4(C)CC[C@@]3(C)[C@@H]2C1	VACV E9 pol inh 77
c1coc(-c2cn3ccc4ccccc4c3n2)c1	VACV E9 pol inh 84
Cc1ccc(NC(=O)COC(=O)COc2ccc(Cl)cc2)cc1C	none
Cc1ccc(C(=O)c2cccs2)s1	none
O=C(/C=C/c1ccc(-c2cccs2)s1)N1CCSCC1	none
O=C(O)c1ccc(COc2ccc3c(c2)CCC3)o1	none
Cc1nc2ccccc2c2oc(C(=O)N3CCC(C)CC3)cc12	none
Cc1ccc(-c2[nH]nc3nc(C(=O)O)cc(-c4cccc5ccccc45)c23)cc1	none
CCCCc1ccc2nc3sc(C(=O)O)cc3cc2c1	none
Cc1nnsc1C(=O)Nc1ccc(N(C)C)cc1	none
COc1ccc(N=c2cc(-c3ccc(OC)cc3)oc3ccc(O)cc23)cc1	VACV E9 pol inh 63
COc1cccc(C2(c3ccc(O)cc3)CCCC2)c1	none
Oc1ccc(Br)cc1C=Nc1cc2c(cc1Br)OCCO2	none
O=C(c1ccc(Br)cc1)N1Cc2ccccc2NC1=S	none
N#Cc1ccc(OCC(=O)NCc2ccco2)cc1	none
Cc1ccc(C)c(CN(C2=NC3CS(=O)(=O)CC3S2)c2cccc(Cl)c2)c1 (stereo not given)	none
N#CC(C#N)=C(Nc1ccccc1Cl)SCc1cccc(F)c1	VACV E9 pol inh 25.8
Cc1cc(NCc2cccnc2)c2ccc(Cl)cc2n1	none
O=C(CN1C(=O)/C(=C\C=C\c2ccccc2)SC1=S)Nc1ccc(F)cc1	none
CCCN(CCC)C(=O)Cc1c(C)nc2c(-c3ccccc3)c(C)nn2c1C	none
CCN1/C(=c2/sc3nc4ccccc4n3c2=O)Sc2ccc(OC)cc21	none
O=C1Nc2ccc(S(=O)(=O)N(CCO)CCO)c3cccc1c23	none
CCOC(=O)c1cnn(C(=O)c2ccc(-n3c(C)ccc3C)cc2)c1N	VACV E9 pol inh 66.1
COc1ccc2oc(=O)cc(CN(Cc3cccs3)C(C)C)c2c1	none
O=C(NCCO)C1=NN=CC1	none
N#CC1=C(SCc2ccccc2)SC(c2ccc(C(=O)O)cc2)NC1=O (stereo not given)	VACV E9 pol inh 60
CCOc1ccc2nc(NC(=O)C(CC)CC)sc2c1	none
N/C(=N/c1nc2ccccc2o1)NC(=O)Nc1ccc(Cl)c(Cl)c1	none
COc1cccc(N(Cc2ccc(C)cc2)C2=NC3CS(=O)(=O)CC3S2)c1 (stereo not given)	VACV E9 pol inh 68
CCSC1=C(C#N)C(=O)NC(CO)S1 (stereo not given)	none
O=C(CS(=O)(=O)c1cn(Cc2cccc(F)c2)c2ccccc12)NC1CCCCC1	none
C=CCC(=O)c1sc(NC)c(C#N)c1N	none
COc1ccc(OCC2c3cc(OC)c(OC)cc3CCN2C(=O)C(C)C)cc1 (stereo not given)	none
O=C(NCC1(c2ccccc2)CCCC1)c1cc2c(s1)-c1ccccc1S(=O)(=O)C2	none
CCOC(=O)[C@@H]1Nc2ccc(C(=O)O)cc2[C@@H]2C=CC[C@H]12	VACV E9 pol inh 56
COc1cc(C2CC(=O)N(C)c3ccccc3S2)cc(OC)c1OC (stereo not given)	none
O=C1CC(c2ccco2)Cc2nc(NCc3ccccc3)ncc21 (stereo not given)	none
CCn1c(=O)c2cc(C(=O)NCC3CCCO3)sc2c2ccccc21 (stereo not given)	none
CCc1ccc(NC(=O)CS(=O)(=O)c2ccc(Cl)cc2)cc1	none
Cc1ccc(S(=O)(=O)NC(=O)N2CCCN(c3ccc(C(F)(F)F)cn3)CC2)cc1	none
Cc1cc(=O)oc2c(CN3CCCCC3)c(O)ccc12	none
CNC(=O)CSc1ccc(Cl)cc1	none
O=C(Nc1cccc(F)c1)c1c(Cl)nc2ccccn12	none
O=C(NCc1ccccc1)c1ccc(N2C(=O)Cn3c(cc4sccc43)C2=O)cc1	none
CCOC(=O)c1sc(N2C(=O)C(=O)/C(=C(/O)c3ccc(OC)c(C)c3)C2c2ccccc2)nc1C (stereo not given)	VACV E9 pol inh 68.8
COc1ccc2c(C)cc(SCC#N)nc2c1	VACV E9 pol inh 83.7
Cc1ccc2nc(Cl)c3cc(C(=O)N(CCN(C)C)Cc4ccco4)sc3c2c1	VACV E9 pol inh 53
Nc1noc(-c2ccccc2)n1	none
O=C1Nc2ccccc2/C1=C\c1cn(CC(=O)N2CCCC2)c2ccccc12	none
Oc1ccccc1C=Nc1ccc(-c2nc3ccccc3s2)cc1	none
CCc1ccccc1NC(=O)CSc1nc2ncccc2[nH]1	none
COc1ccc(-c2cc(=NC(CC(C)C)C(=O)O)c3cc(C)ccc3o2)cc1 (stereo not given)	none
CCN1CCN(c2ccc(NC(=O)c3cccc(Br)c3)cc2)CC1	none
CCc1ccc(Oc2coc3cc(OC(=O)C4CCCCC4)ccc3c2=O)cc1	none
CN(C)N1C(=O)c2cccc3cccc(c23)C1=O	none
